According to PubChem BioAssay (Tox21):
Results filed as inconclusive are left out. Active and inactive are the calls of the source. Unless noted, the call rests on the fitted dose curve; in most records, active means well fitted curve in the direction sought with a large enough effect in the repeat runs; inconclusive means weak or mixed curves; inactive means no such curve, though single readings can be large; an effect the other way counts as inactive or inconclusive.

Tests used:
[1] = qHTS assay to identify small molecule antagonists of the estrogen receptor beta (ER-beta) signaling pathway - cell viability counter screen (AID 1259382);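 further: HEK293T cells carrying ER-beta-UAS-bla reporter stimulated with estradiol; series mostly up to about 92 µM; nearly all actives have a fitted effect of over 55% in size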
Procedure, shortened: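 ER-beta-UAS-bla HEK293T cells in 2% charcoal-stripped FBS medium, treated with compound plus 1 nM 17-beta-estradiol for 16 h at 37C. Viability read by CellTiter-Glo luminescence after 30 min at room temperature in the same wells.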

[2] = target: Estrogen receptor (Homo sapiens) (UniProt P03372); experiment: qHTS assay to identify small molecule agonists of the estrogen receptor alpha (ER-alpha) signaling pathway in the presence of an antagonist (AID 1259383; calls by dose curve; further: top concentration of the series differs between compounds; nearly all actives have a fitted effect of over 15% in size)
Chain of Estrogen receptor (Homo sapiens) (P03372 whole entry, looked up): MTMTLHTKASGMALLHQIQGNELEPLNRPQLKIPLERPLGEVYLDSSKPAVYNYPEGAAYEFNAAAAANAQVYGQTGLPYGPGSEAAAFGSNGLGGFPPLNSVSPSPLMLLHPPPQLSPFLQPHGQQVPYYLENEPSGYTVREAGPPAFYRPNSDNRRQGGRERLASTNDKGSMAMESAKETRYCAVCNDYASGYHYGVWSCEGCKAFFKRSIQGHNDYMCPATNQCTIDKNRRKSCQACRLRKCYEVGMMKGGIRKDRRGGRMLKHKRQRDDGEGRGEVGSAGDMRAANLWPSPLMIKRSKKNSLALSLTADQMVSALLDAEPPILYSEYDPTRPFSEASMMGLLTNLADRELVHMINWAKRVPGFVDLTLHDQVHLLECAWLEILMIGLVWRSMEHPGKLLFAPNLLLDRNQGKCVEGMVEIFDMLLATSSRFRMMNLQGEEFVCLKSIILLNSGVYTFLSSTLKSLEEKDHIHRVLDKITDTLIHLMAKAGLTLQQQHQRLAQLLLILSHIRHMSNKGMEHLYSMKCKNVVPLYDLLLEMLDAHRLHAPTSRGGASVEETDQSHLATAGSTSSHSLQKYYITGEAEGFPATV
Procedure, shortened: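 VM7Luc4E2 cells express endogenous full-length ER-alpha with an ERE-luciferase reporter and were hormone-deprived for 5 days. Compounds at 15 concentrations were added with 10.0nM ICI-182,780 for 22hr at 37C. Luminescence was read with ONE-Glo.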

[3] = qHTS assay to identify small molecule agonists or antagonists of the thyroid stimulating hormone receptor (TSHR) signaling pathway - wild type cell line counter screen (AID 1259384; calls by dose curve)
Procedure, shortened: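 Counter screen in untransfected Hek293: compounds (15-point titration, triplicate) plus phosphodiesterase inhibitor Ro20-1724 added after 18 h plating; 30 min RT. Intracellular cAMP via competitive d2/cryptate immunoassay, 1 h incubation.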

[4] = target: Thyrotropin receptor (Homo sapiens) (UniProt P16473); experiment: qHTS assay to identify small molecule antagonists of the thyroid stimulating hormone receptor (TSHR) signaling pathway (AID 1259385; calls by dose curve; further: nearly all actives have a fitted effect of over 20% in size)
Chain of Thyrotropin receptor (Homo sapiens) (P16473 whole entry, looked up): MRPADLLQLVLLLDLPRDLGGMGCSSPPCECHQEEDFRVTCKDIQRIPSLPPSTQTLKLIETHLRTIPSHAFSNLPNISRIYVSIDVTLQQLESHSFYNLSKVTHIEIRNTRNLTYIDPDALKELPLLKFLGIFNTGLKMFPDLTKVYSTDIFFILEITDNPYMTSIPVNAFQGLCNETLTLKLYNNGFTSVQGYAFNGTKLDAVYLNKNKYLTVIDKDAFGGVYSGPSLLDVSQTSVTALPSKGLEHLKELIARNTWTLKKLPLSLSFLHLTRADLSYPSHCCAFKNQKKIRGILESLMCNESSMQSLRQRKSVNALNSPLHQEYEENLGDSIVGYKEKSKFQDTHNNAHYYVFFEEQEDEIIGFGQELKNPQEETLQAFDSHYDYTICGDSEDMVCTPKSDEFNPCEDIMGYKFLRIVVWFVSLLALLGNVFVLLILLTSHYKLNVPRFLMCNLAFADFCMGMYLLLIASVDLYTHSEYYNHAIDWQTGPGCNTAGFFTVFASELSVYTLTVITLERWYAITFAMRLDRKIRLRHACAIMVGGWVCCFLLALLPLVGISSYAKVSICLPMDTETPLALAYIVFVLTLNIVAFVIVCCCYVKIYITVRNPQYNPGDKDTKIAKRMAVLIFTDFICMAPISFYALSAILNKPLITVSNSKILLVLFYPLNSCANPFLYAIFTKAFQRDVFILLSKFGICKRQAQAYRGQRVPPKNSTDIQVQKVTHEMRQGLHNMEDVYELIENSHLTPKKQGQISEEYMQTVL
Procedure, shortened: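 Antagonist mode: compound-treated TSHR-expressing HEK293 cells were stimulated with 1.5 ng/mL TSH (final) in presence of Ro20-1724 for 30 min at RT. HTRF cAMP detection after 1 h; each compound tested at 15 concentrations, triplicate.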

[5] = qHTS assay to identify small molecule agonists of the estrogen receptor alpha (ER-alpha) signaling pathway in the presence of an antagonist - cell viability counter screen (AID 1259386);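 further: series mostly up to about 92 µM; cells exposed to compounds for 22 h at 37 °C before the viability read; nearly all actives have a fitted effect of over 30% in size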
Procedure, shortened: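 Cell viability in VM7Luc4E2 cells (endogenous full-length ER-alpha) measured by CellTiter-Fluor fluorescence in the same wells as the luciferase screen. Cells pre-cultured 5 days in charcoal-stripped serum, then treated 22 h with compounds at 15 concentrations plus 10.0nM ICI-182,780.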

[6] = target: Progesterone receptor (Homo sapiens) (UniProt P06401); experiment: qHTS assay to identify small molecule agonists of the progesterone receptor (PR) signaling pathway (AID 1346784; calls by dose curve; further: nearly all actives have a fitted effect of over 30% in size)
Chain of Progesterone receptor (Homo sapiens) (P06401 whole entry, looked up): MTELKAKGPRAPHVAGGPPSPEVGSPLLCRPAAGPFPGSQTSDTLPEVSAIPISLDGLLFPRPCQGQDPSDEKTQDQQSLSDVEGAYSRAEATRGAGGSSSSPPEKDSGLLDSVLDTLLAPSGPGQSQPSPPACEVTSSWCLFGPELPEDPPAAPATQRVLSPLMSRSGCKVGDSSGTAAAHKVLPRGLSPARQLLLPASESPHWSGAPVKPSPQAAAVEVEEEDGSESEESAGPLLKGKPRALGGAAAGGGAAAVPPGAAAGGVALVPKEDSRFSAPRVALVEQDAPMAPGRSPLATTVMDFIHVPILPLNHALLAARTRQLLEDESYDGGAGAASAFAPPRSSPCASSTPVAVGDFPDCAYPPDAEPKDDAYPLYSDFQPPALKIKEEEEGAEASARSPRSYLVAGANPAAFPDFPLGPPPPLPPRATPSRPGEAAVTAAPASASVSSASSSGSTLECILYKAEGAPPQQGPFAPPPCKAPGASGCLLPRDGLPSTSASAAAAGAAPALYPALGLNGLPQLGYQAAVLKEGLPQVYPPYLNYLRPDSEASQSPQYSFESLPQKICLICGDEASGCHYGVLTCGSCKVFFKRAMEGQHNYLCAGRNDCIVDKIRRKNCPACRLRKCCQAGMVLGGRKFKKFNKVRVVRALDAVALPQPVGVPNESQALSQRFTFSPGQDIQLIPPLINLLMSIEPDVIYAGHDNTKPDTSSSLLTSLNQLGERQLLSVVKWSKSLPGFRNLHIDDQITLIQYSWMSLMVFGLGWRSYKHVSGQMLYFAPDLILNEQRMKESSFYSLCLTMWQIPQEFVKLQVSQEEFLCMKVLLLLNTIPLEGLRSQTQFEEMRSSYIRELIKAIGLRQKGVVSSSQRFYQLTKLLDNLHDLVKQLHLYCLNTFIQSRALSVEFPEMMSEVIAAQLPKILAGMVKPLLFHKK
Procedure, shortened: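 Compounds were tested for PR agonism in HEK 293T cells bearing a beta-lactamase gene under UAS control. Treatment lasted 16 hr at 37C; signal came from fluorescence of a FRET substrate.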

[7] = target: Progesterone receptor (Homo sapiens) (UniProt P06401); experiment: qHTS assay to identify small molecule antagonists of the progesterone receptor (PR) signaling pathway (AID 1346795; active means well fitted inhibition curve with a large enough effect in the signal ratio in the repeat runs, not every such curve was filed as active; the % refers to the signal ratio)
Procedure, shortened: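 In HEK293T cells bearing the PR-UAS-bla reporter, compound effects on promegestone-driven (1 nM) beta-lactamase expression are assessed after 16 hr using a fluorescent FRET substrate incubated 2 hr at room temperature.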

[8] = qHTS assay to identify small molecule antagonists of the progesterone receptor (PR) signaling pathway - cell viability counter screen (AID 1346798); further: series mostly up to about 92 µM; nearly all actives have a fitted effect of over 50% in size
Procedure, shortened: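 Following a 4 hr attachment, PR-UAS-bla HEK293T cells in charcoal-stripped FBS medium were exposed to compounds with R5020 for 16 hr; CellTiter-Glo was added and luminescence read after 30 min at room temperature.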

[9] = qHTS assay to identify small molecule agonists of the progesterone receptor (PR) signaling pathway - cell viability counter screen (AID 1346799; calls by dose curve; further: nearly all actives have a fitted effect of over 45% in size)
Procedure, shortened: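 Here, 3,000 PR-UAS-bla HEK293T cells per well were treated with compounds for 16 hr after a 6 hr preincubation at 37C and 5% CO2; cell viability is the CellTiter-Glo luminescence signal.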

[10] = qHTS assay to identify small molecule antagonists of the TGF-beta/Smad signaling pathway - cell viability counter screen (AID 1346824); further: nearly all actives have a fitted effect of over 50% in size
Procedure, shortened: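 Cytotoxicity counter-screen run in the same wells as the beta-lactamase Smad reporter read: CellTiter-Glo luminescence after 30 min at room temperature. HEK 293T SBE-bla cells had 5 hr compound exposure at 37 C with TGF-beta1 (0.25 ng/mL stock).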

[11] = qHTS assay to identify small molecule agonists of the TGF-beta/Smad signaling pathway - cell viability counter screen (AID 1346829); further: top concentration of the series differs between compounds; nearly all actives have a fitted effect of over 45% in size
Procedure, shortened: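 HEK 293T SBE-bla line, 5 hr compound exposure at 37 C, multiplexed CellTiter-Glo viability read by luminescence.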

[12] = qHTS assay to identify small molecule agonists of the TGF-beta/Smad signaling pathway (AID 1346859; active means well fitted activation curve with a large enough effect in the signal ratio in the repeat runs, not every such curve was filed as active; the % refers to the signal ratio; further: series mostly up to about 77 µM)
Procedure, shortened: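 Each well held 4,000 SBE-bla HEK 293T cells incubated overnight before compound addition; 5 hr later the cleavable FRET substrate went on for 2 hr at room temperature, and fluorescence was read at two emissions.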

[13] = Human pregnane X receptor (PXR) small molecule agonists, qHTS cell viability counter screen (AID 1346977); further: nearly all actives have a fitted effect of over 50% in size
Procedure, shortened: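 Tox21 qHTS format; PXR-Luc HepG2, 2,000/well, charcoal-stripped FBS 5%. Cpd exposure 24hr. Read: CellTiter-Fluor fluorescence, multiplexed with luciferase.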

[14] = Caspase-3/7 induction in HepG2 cells by small molecules, qHTS assay (AID 1346978); further: nearly all actives have a fitted effect of over 15% in size
Procedure, shortened: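 Caspase-3/7 induction was measured by Caspase-Glo 3/7 luminescence (30 min, room temperature) after a 17 hr compound exposure of wild-type HepG2 cells seeded at 2,000 per well and pre-incubated 5 hr.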

[15] = Caspase-3/7 induction in CHO-K1 cells by small molecules, qHTS assay (AID 1346980); further: nearly all actives have a fitted effect of over 15% in size
Procedure, shortened: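 Luminescent Caspase-Glo 3/7 read (30min, room temperature) quantified apoptosis induction. Cells were wild-type CHO-K1, treated with compound for 17hr at 37 C and 5% CO2.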

[16] = target: Nuclear receptor subfamily 1 group I member 2 (Homo sapiens) (UniProt O75469); experiment: Human pregnane X receptor (PXR) small molecule agonists, qHTS assay (AID 1346982); further: nearly all actives have a fitted effect of over 35% in size
Chain of Nuclear receptor subfamily 1 group I member 2 (Homo sapiens) (O75469 whole entry, looked up): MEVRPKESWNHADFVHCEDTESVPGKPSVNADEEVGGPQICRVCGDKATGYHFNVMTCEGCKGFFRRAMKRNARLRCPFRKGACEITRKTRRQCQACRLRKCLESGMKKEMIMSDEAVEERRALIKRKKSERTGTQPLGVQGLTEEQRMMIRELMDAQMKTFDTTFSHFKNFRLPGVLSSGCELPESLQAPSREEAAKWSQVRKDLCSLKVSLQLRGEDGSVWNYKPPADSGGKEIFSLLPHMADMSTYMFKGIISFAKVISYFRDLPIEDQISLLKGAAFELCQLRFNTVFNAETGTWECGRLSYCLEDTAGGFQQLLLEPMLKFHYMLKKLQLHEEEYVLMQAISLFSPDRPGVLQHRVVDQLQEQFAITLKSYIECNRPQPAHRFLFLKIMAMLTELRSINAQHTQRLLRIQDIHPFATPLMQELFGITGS
Procedure, shortened: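 PXR-Luc HepG2 reporter cells (CYP3A4-driven luciferase) in 5% charcoal-stripped FBS medium, plated 5 h before compound addition, then treated 24 h at 37C. Luciferase read by ONE-Glo luminescence after 30 min at room temperature.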

[17] = target: Thyrotropin-releasing hormone receptor (Homo sapiens) (UniProt P34981); experiment: qHTS assay to identify small molecule agonists of the thyrotropin-releasing hormone receptor (TRHR) signaling pathway (AID 1346891; calls by dose curve; further: series mostly up to about 58 µM)
Chain of Thyrotropin-releasing hormone receptor (Homo sapiens) (P34981 whole entry, looked up): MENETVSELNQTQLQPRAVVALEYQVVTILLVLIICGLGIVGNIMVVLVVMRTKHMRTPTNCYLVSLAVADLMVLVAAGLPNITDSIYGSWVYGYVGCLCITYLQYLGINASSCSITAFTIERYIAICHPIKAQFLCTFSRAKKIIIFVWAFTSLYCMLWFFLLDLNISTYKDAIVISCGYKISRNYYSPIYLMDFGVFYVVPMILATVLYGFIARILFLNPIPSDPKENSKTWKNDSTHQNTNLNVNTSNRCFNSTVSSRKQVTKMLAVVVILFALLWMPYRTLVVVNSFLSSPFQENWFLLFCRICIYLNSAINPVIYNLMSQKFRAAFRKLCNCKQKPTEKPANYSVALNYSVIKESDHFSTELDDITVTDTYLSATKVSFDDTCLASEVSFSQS
Procedure, shortened: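 Screening of agonists relied on calcium signalling in HEK293 cells expressing human TRHR: dye loading 2 h at 37 °C preceded compound addition and a 3-min fluorescence time course.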

[18] = target: Thyrotropin-releasing hormone receptor (Homo sapiens) (UniProt P34981); experiment: qHTS assay to identify small molecule antagonists of the thyrotropin-releasing hormone receptor (TRHR) signaling pathway (AID 1346877; active means well fitted inhibition curve with a large enough effect in the repeat runs, not every such curve was filed as active; further: series mostly up to about 51 µM)
Procedure, shortened: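 TRHR-expressing HEK293 cells loaded with calcium dye for 2 h at 37 C; compounds pre-incubated 5 min at room temperature before TRH challenge at 1 nM final. Intracellular calcium fluorescence read kinetically for 3 min; 15 concentrations in triplicate.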

[19] = Caspase-3/7 induction in CHO-K1 cells by small molecules, qHTS cell viability counter screen (AID 1346979); further: nearly all actives have a fitted effect of over 35% in size
Procedure, shortened: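 CellTiter-Fluor viability check, qHTS format: wild-type CHO-K1, 16hr compound treatment, 1hr reagent incubation, fluorescence read.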

[20] = Caspase-3/7 induction in HepG2 cells by small molecules, qHTS cell viability counter screen (AID 1346981); further: series mostly up to about 92 µM; nearly all actives have a fitted effect of over 30% in size
Procedure, shortened: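 Wild-type HepG2 cells, 2,000/well, settled 5 hr at 37 C, 5% CO2 before compound addition. Viability read by CellTiter-Fluor fluorescence, reagent added after 16 hr compound exposure, then 1 hr at 37C, in the same wells as the caspase read.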

Measured: Potency

C=CC(=O)OCC(Br)CBr (stereo not drawn)
inactive: [1] | [2] | [3] | [4] | [5] | [6] | [7] | [8] | [9] | [10] | [11] | [12] | [13] | [14] | [15] | [16]

O=C1CCC(=O)N1
inactive: [1] | [2] | [3] | [4] | [5] | [6] | [7] | [8] | [9] | [10] | [11] | [12] | [17] | [13] | [14] | [15] | [16]

O=C1OCc2ccccc21
inactive: [1] | [2] | [3] | [4] | [5] | [6] | [7] | [8] | [9] | [10] | [11] | [12] | [17] | [13] | [14] | [15]

CCc1cccc(C)c1N(C(=O)C(=O)O)C(C)COC (stereo not drawn)
inactive: [1] | [2] | [3] | [4] | [5] | [6] | [7] | [8] | [9] | [10] | [11] | [12] | [18] | [17] | [13] | [14] | [19] | [15] | [16]

Cn1ccnc1
inactive: [1] | [2] | [3] | [4] | [5] | [6] | [7] | [8] | [9] | [11] | [12] | [18] | [17] | [13] | [14] | [15] | [20] | [16]

CC(c1cc(C(C)(C)C)cc(C(C)(C)C)c1O)c1cc(C(C)(C)C)cc(C(C)(C)C)c1O
inactive: [1] | [2] | [3] | [4] | [5] | [6] | [7] | [8] | [9] | [10] | [11] | [12] | [18] | [17] | [13] | [14] | [15] | [16]

CCCCCCCCc1ccc(Nc2ccc(CCCCCCCC)cc2)cc1
inactive: [1] | [2] | [3] | [4] | [5] | [6] | [7] | [8] | [9] | [10] | [11] | [12] | [18] | [13] | [14] | [19] | [15] | [20] | [16]
